NTR1 ag = activates human neurotensin receptor 1; NTR1-U2OS beta-arrestin-GFP spot imaging, agonist mode; AID 493036; P30989; 0.17% of 330,000 active; activation, % at 20 µM;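 active means activation at or above 40% of the spot to cytoplasm intensity ratio, with at least 20 cells analyzed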
Granule exo inh = blocks lytic granule exocytosis | TALL-104 LAMP-1 surface exposure, flow cytometry; cells stimulated with thapsigargin and PMA | AID 651702 | inhibition, % at 10 µM | 0.66% of 360,000 active;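 active means inhibition above about 55%, limit read from the data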
m5-HT2A agonist = activates the mouse 5-HT2A serotonin receptor; CHO-K1 mHTR2A beta-arrestin complementation, luminescence; percent of 30 µM serotonin response; P35363; activation, % at 7.6 µM; 0.66% of 360,000 active; AID 624169;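 active means activation above a run cutoff, the mean activation of all tested compounds plus 3 SD, cut at about 14% in these data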
B2AR ag = activates human beta-2 adrenergic receptor causing internalization | Am2.2-beta2AR cells, FAP receptor internalization, flow cytometry | response, % (test concentration not listed) | 0.43% of 340,000 active;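 active means response above a set limit, near 3 SD of response in nonfluorescent compounds, cut at about 42% in these data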
ABHD5 PLIN5 PPI = blocks binding of human ABHD5 to perilipin-5; inhibition, % at 4 µM; Split G. princeps luciferase complementation, luminescence, 4 h; 0.78% of 360,000 active; AID 602281;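 active means inhibition above the mean inhibition across every tested compound plus 3 SD, cut at about 22% in these data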
ABHD5 PLIN5 conf = ABHD5-PLIN5 interaction inhibition, confirmed; inhibition, % at 4 µM; 67% of 2,200 active; shares compounds with ABHD5 PLIN5 PPI; biochemical ABHD5-PLIN5 interaction, luminescence; in the data active means inhibition above about 23%
HNF4 split-luc = active in HNF4 split-luciferase counter-screen for ABHD5-PLIN5 inhibitors; inhibition, % at 4 µM; AID 651674; HNF4 dimerization, luminescence, biochemical; 77% of 2,200 active; shares compounds with ABHD5 PLIN5 PPI;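 active means mean inhibition across replicate wells exceeding the computed hit threshold, cut at about 13% in these data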;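 further: light from luciferase halves that rejoin when HNF4 fusion proteins dimerize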
A number is an active result. Only some compounds are listed: those with a hit (about 2.3% of all), similar ones and a draw of the others.

For CCCn1nnc(NC(=O)/C=C/c2ccco2)n1 the results were NTR1 ag inactive, Granule exo inh inactive, m5-HT2A agonist inactive, B2AR ag inactive and ABHD5 PLIN5 PPI inactive.
`COc1ccc(/C=C/C(=O)NCc2ccc3c(c2)OCO3)cc1OC` gave NTR1 ag inactive, Granule exo inh inactive, m5-HT2A agonist inactive, B2AR ag inactive, ABHD5 PLIN5 PPI 96.2, ABHD5 PLIN5 conf inactive and HNF4 split-luc inactive.
O=C1S/C(=C/c2ccc(N3CCOCC3)o2)C(=O)N1Cc1c(F)cccc1Cl was read as NTR1 ag inactive, Granule exo inh 106, m5-HT2A agonist inactive, B2AR ag inactive, ABHD5 PLIN5 PPI 25, ABHD5 PLIN5 conf 23 and HNF4 split-luc 36.
For Oc1ccc(C[C@H]2CNCCN2CCc2cc(C(F)(F)F)cc(C(F)(F)F)c2)cc1 the results were NTR1 ag inactive, Granule exo inh inactive, m5-HT2A agonist inactive, B2AR ag inactive and ABHD5 PLIN5 PPI inactive.
`CCN(CC(=O)Nc1ccc(OC)cc1)C(=O)Cc1ccc(OC)c(S(=O)(=O)N2CCOCC2)c1` gave NTR1 ag inactive, Granule exo inh inactive, m5-HT2A agonist inactive, B2AR ag inactive and ABHD5 PLIN5 PPI inactive.
Screening CC1=C(C)/C(=N\OS(=O)(=O)c2ccc(C)cc2)C=CC1=O returned Granule exo inh inactive, m5-HT2A agonist inactive, B2AR ag inactive, ABHD5 PLIN5 PPI 61, ABHD5 PLIN5 conf 67 and HNF4 split-luc 96.
CC(=O)OCC1=C(C(=O)O)N2C(=O)C(NC(=O)c3ccc(COc4c(C)cccc4Cl)o3)C2SC1 (stereo not drawn) was read as NTR1 ag inactive, Granule exo inh inactive, m5-HT2A agonist inactive, B2AR ag inactive, ABHD5 PLIN5 PPI 25, ABHD5 PLIN5 conf inactive and HNF4 split-luc 17.

Source: PubChem (several laboratories)
